Experimental data reported in ChEMBL document CHEMBL3988442, “University of Dundee, Small-Polar-MMV Screening Library” (2021).
For some of these results: Potency and affinity values are given separately.

Key:
Set-up in all cases: scale not given: direction of the effect not stated beside the values
[1] = target: Protein translocase subunit SecA (Escherichia coli (strain K12)) (UniProt P10408); experiment: Assay to Identify E. coli SecA ATPase Inhibitors; assay type: functional; details: 30 µM
[2] = target: T1, Ubiquitin-activating enzyme e1, putative (Leishmania donovani (strain BPK282A1)) (UniProt E9BSI1); experiment: Leishmania donovani Ubiquitin Activating Enzyme (LdE1); assay type: functional; details: 30 µM
T1 sequence (whole entry): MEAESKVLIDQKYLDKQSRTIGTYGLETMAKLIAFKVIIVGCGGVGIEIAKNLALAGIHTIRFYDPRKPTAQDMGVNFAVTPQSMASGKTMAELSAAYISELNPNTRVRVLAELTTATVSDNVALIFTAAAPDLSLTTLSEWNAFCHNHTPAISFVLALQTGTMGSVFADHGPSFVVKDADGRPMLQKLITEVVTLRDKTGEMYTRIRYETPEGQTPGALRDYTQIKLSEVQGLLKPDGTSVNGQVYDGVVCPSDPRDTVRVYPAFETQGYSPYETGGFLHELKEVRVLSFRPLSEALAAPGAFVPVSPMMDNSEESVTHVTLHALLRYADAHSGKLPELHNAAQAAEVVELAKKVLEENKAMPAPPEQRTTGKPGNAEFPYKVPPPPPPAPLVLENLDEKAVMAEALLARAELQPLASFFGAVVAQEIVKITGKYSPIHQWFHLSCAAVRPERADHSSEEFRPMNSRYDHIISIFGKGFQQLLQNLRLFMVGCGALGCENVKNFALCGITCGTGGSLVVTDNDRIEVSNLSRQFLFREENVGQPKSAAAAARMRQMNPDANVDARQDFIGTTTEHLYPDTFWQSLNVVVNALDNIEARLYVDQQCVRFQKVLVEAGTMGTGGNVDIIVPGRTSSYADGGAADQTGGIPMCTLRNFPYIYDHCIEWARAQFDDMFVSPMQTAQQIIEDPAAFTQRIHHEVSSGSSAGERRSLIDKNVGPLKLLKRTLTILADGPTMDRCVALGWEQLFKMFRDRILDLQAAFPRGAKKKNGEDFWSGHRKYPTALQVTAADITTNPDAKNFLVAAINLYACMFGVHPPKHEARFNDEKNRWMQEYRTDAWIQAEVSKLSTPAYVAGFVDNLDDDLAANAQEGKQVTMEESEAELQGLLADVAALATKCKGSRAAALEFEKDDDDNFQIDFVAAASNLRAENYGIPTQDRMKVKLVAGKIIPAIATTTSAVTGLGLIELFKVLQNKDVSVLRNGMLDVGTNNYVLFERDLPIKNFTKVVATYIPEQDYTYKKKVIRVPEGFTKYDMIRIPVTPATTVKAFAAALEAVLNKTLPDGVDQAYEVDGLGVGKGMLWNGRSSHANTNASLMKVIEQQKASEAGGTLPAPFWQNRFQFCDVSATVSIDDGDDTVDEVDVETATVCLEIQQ

[3] = target: AMP-activated protein kinase, AMPK (Homo sapiens) (UniProt P54646+O43741+P54619+Q9UGJ0+Q9Y478+Q13131+Q9UGI9); experiment: AMP-dependent Kinase enzyme assay. An in vitro enzyme assay that detects ADP turnover that is directly proportional to AMPK activity. This uses naive AMPK that is activated during the assay with MK-8722; assay type: functional; details: 30 µM
[4] = target: Sialic acid-binding Ig-like lectin 9 (Homo sapiens) (UniProt Q9Y336); experiment: Hs-Siglec9 ALPHAscreen SOP 20170721; details: 10 µM
Trypanosoma cruzi = experiment: Trypanosoma cruzi phosphomannomutase and mannose-1-phosphate guanylyltransferase assay; assay type: functional; details: 10 µM
[5] = target: T2, Arginase-2, mitochondrial (Homo sapiens) (UniProt P78540); experiment: in vitro enzyme assay to detect the production of urea directly proportional to the activity of Arginase II; assay type: functional; details: 33.3 µM; further: in the data most compounds retested in dose-response had high values
T2 sequence (whole entry): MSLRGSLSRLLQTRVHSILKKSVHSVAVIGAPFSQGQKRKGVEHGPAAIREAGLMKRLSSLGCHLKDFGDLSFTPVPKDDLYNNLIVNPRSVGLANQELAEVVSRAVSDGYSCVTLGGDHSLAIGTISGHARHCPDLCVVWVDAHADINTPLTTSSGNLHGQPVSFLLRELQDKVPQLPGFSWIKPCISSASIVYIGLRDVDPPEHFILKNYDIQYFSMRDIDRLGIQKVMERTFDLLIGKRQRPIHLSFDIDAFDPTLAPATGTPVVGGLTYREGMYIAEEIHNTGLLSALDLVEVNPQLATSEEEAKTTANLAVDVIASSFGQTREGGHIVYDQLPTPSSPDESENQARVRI

[6] = target: T3, Proteasome subunit beta (Trypanosoma cruzi) (UniProt O96673); experiment: Trypanosoma cruzi proteasome chymotrypsin-like activity (TcProtChymo) assay.; further: in the data most compounds retested in dose-response had high values; assay type: functional; details: 9.37 µM
T3 sequence (whole entry): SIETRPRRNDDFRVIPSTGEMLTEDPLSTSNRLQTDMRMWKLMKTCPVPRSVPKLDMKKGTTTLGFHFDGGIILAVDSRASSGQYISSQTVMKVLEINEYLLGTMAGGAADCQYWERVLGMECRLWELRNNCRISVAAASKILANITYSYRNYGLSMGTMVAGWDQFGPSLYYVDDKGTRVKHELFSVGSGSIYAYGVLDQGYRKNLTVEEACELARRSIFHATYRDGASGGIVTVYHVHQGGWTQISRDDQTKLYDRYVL

Homo sapiens = species on record: Homo sapiens; experiment: To identify inhibition of the IFN signalling (Jak-Stat) pathway via expression of an eGFP reporter gene under the control of an IFN-stimulated response element (ISRE) containing MxA promoter.; assay type: functional; details: 30 µM
[7] = target: T4, Tyrosyl-tRNA synthetase, putative (Trypanosoma cruzi (strain CL Brener)) (UniProt Q4DSP6); experiment: Trypanosoma cruzi tyrosyl tRNA synthetase (TcYRS) _High Tyrosine SOP; assay type: functional; details: 30 µM; further: in the data most compounds retested in dose-response had high values
T4 sequence (whole entry): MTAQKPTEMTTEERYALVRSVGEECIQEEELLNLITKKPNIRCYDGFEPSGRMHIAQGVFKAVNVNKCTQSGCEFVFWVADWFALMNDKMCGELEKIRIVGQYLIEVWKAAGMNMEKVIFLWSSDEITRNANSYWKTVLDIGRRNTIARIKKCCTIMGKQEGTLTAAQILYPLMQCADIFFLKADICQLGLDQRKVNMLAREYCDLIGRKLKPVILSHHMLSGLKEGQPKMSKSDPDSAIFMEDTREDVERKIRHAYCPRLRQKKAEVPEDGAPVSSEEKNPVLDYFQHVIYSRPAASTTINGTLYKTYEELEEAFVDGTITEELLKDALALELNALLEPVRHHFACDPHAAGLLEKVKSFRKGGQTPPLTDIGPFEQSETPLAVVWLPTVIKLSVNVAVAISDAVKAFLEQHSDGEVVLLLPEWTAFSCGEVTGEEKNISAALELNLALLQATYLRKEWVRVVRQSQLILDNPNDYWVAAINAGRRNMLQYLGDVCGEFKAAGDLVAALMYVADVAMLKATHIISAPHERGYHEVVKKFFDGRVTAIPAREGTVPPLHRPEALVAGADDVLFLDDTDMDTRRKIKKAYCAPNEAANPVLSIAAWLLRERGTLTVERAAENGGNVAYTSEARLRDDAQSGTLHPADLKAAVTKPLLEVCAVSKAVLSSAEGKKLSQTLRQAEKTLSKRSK

[8] = target: T4, Tyrosyl-tRNA synthetase, putative (Trypanosoma cruzi (strain CL Brener)); experiment: Trypanosoma cruzi tyrosyl tRNA synthetase (TcYRS) SOP; assay type: functional; details: 30 µM
[9] = target: Chromo domain-containing protein 1 (Saccharomyces cerevisiae (strain ATCC 204508 / S288c) (Baker's yeast)) (UniProt P32657); experiment: ScCHD-1 Enzyme Inhibition Assay; assay type: functional; details: 30 µM; further: in the data most compounds retested in dose-response had high values
Chain of Chromo domain-containing protein 1 (Saccharomyces cerevisiae (strain ATCC 204508 / S288c) (Baker's yeast)) (P32657 whole entry, the tested form may be a part): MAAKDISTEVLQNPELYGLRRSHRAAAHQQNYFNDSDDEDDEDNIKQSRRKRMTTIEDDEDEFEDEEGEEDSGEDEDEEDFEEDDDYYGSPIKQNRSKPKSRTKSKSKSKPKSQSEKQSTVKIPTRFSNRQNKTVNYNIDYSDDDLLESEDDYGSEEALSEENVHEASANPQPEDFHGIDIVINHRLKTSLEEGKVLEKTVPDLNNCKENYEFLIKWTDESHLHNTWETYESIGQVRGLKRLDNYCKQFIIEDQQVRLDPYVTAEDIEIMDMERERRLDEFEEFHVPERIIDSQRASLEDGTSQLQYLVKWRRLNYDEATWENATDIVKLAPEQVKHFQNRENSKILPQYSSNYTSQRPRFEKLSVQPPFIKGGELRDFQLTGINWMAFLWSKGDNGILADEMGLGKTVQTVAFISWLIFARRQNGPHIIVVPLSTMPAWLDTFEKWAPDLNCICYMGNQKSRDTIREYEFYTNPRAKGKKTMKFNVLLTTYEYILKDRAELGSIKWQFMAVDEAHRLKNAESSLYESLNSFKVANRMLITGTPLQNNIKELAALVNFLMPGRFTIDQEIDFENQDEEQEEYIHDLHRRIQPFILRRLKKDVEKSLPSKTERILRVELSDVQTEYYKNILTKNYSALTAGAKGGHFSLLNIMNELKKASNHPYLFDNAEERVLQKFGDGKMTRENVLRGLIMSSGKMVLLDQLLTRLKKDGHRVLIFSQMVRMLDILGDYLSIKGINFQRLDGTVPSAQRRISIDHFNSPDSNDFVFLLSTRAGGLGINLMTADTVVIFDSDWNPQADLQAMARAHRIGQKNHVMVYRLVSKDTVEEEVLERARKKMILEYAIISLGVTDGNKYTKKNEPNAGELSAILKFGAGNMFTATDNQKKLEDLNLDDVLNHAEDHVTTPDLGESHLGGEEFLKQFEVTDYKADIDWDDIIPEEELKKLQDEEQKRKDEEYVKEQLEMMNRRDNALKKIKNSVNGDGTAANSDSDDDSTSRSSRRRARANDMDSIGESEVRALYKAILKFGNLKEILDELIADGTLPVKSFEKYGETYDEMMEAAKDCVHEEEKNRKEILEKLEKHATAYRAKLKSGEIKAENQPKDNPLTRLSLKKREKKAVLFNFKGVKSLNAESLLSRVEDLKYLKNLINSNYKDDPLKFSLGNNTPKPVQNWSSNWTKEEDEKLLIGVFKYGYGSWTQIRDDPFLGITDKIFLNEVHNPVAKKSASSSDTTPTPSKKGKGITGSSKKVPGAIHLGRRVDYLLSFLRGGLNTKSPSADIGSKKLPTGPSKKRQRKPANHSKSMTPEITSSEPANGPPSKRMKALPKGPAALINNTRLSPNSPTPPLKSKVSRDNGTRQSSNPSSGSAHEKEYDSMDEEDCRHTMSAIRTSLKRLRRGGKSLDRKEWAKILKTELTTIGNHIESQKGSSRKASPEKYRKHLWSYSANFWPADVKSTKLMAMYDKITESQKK

Chain of Sialic acid-binding Ig-like lectin 9 (Homo sapiens) (Q9Y336 whole entry): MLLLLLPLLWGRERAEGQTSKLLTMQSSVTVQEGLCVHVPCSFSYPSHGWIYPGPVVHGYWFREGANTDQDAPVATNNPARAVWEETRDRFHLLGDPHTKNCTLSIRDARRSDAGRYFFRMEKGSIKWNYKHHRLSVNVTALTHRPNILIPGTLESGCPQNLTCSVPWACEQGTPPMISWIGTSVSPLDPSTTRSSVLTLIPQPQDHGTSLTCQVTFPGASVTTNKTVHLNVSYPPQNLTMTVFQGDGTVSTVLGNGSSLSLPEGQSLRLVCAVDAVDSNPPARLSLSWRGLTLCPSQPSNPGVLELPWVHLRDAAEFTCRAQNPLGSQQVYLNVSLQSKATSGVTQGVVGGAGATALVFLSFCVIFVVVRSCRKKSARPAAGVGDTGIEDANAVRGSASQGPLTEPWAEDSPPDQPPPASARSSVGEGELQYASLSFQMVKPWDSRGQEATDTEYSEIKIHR
Chain of Protein translocase subunit SecA (Escherichia coli (strain K12)) (P10408 whole entry): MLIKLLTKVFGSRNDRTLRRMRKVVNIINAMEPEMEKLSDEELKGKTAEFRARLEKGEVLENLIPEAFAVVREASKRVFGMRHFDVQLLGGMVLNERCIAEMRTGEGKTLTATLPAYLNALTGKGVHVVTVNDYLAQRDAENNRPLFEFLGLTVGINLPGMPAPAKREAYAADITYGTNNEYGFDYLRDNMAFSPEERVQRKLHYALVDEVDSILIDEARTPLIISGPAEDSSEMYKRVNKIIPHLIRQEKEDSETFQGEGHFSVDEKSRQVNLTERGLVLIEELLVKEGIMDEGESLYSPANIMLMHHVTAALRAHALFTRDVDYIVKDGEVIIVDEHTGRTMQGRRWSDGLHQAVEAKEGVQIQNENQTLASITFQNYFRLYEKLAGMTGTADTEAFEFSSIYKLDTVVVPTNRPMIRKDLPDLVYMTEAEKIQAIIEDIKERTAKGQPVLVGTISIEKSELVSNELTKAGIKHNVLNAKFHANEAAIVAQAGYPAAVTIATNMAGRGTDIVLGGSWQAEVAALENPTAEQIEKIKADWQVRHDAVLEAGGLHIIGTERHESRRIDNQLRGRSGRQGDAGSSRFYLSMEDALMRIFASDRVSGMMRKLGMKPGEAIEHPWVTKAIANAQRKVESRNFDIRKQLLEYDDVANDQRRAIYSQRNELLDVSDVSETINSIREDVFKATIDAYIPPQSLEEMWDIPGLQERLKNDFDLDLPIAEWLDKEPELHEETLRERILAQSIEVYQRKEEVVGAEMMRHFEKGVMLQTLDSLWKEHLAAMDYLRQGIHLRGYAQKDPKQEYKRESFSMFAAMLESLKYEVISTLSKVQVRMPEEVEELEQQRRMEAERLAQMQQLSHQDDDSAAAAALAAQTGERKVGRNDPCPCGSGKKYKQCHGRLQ

Work on Cc1nn(C)c(Cl)c1C1CCCN1C(=O)c1cc(Cl)c[nH]1 (stereo unspecified) yielded a Percent Effect [1] of -2.13%, a Percent Effect [2] of 2.7% and a Percent Effect [3] of 0.443%. For the same compound, the Percent Effect [4] was 9.97%, the Percent Effect (Trypanosoma cruzi) was -1.79% and the Percent Effect [5] was 2%. For the same compound, the Percent Effect [6] was -1.62%, the Percent Effect (Homo sapiens) was 2.15% and the Percent Effect [7] was 7.39%. It also gave a Percent Effect [8] of 3.7% and a Percent Effect [9] of 2.56%.

Compound OC(CN1CCOCC1)c1ccc(OC(F)(F)F)cc1 (stereo unspecified) has a Percent Effect [1] of -5.02%, a Percent Effect [2] of 2.7% and a Percent Effect [3] of 35.5%. The Percent Effect [4] was -1.38%, the Percent Effect (Trypanosoma cruzi) was 0.283% and the Percent Effect [5] was 0.401%. It also gave a Percent Effect [6] of 4.32%, a Percent Effect (Homo sapiens) of 1.68% and a Percent Effect [7] of 6.4%. The Percent Effect [8] was 13.6% and the Percent Effect [9] was -7.59%.

For COc1ncc(NC(=O)Nc2cc(C)ccc2OC)cn1, the Percent Effect [1] was -9.27%, the Percent Effect [2] was 15.6% and the Percent Effect [3] was -6.73%. The Percent Effect [4] was -2.77%, the Percent Effect (Trypanosoma cruzi) was 9.57% and the Percent Effect [5] was 0.645%. It also gave a Percent Effect [6] of 15.3%, a Percent Effect (Homo sapiens) of 10.7% and a Percent Effect [7] of 3.17%. It also gave a Percent Effect [8] of 11.5% and a Percent Effect [9] of -7.83%.

CN(C)C[C@H]1OC[C@@H]2CCN(C(=O)c3ccco3)C[C@@H]21 was tested, and the Percent Effect [1] was -8.17%, the Percent Effect [2] was -2.7% and the Percent Effect [3] was -0.601%. The Percent Effect [4] was -7.74%, the Percent Effect (Trypanosoma cruzi) was -3.23% and the Percent Effect [5] was 0.248%. For the same compound, the Percent Effect [6] was -0.0858%, the Percent Effect (Homo sapiens) was 11.6% and the Percent Effect [7] was 1.07%. The Percent Effect [8] was 3.7% and the Percent Effect [9] was 0.795%.

Compound Nc1cc(N2CCCC2c2cnccn2)ncn1 (stereo unspecified) has a Percent Effect [1] of -0.532%, a Percent Effect [2] of 9.46% and a Percent Effect [3] of -1.66%. The Percent Effect [4] was -2.65%, the Percent Effect (Trypanosoma cruzi) was 2.96% and the Percent Effect [5] was -5.34%. For the same compound, the Percent Effect [6] was 14.8%, the Percent Effect (Homo sapiens) was 2.07% and the Percent Effect [7] was 8.6%. The Percent Effect [8] was 14.3% and the Percent Effect [9] was -13.1%.

With CCOCCCNC(=O)c1cc(C)nc(N2CCCC2)n1 the Percent Effect [1] was -10.2%, the Percent Effect [2] was 12% and the Percent Effect [3] was -12.6%. The Percent Effect [4] was 7.96%, the Percent Effect (Trypanosoma cruzi) was 4.91% and the Percent Effect [5] was -11.1%. It also gave a Percent Effect [6] of 5.36%, a Percent Effect (Homo sapiens) of 8.1% and a Percent Effect [7] of 1.06%. For the same compound, the Percent Effect [8] was 10.3% and the Percent Effect [9] was -14%.

Compound N#CC1(C(=O)Nc2ccc(OC(F)F)cc2)CCCC1 has a Percent Effect [1] of -4.03%, a Percent Effect [2] of 1.39% and a Percent Effect [3] of 5.97%. It also gave a Percent Effect [4] of -0.254%, a Percent Effect (Trypanosoma cruzi) of 0.68% and a Percent Effect [5] of 2.21%. The Percent Effect [6] was 3.68%, the Percent Effect (Homo sapiens) was -8.03% and the Percent Effect [7] was 2.1%. It also gave a Percent Effect [8] of 5.13% and a Percent Effect [9] of -0.635%.

CCc1nc(CN(C)C2CCN(Cc3cnc(C)cn3)C2)no1 (stereo unspecified) was tested, and the Percent Effect [1] was 0.722%, the Percent Effect [2] was 27.9% and the Percent Effect [3] was -1.25%. For the same compound, the Percent Effect [4] was -16.7%, the Percent Effect (Trypanosoma cruzi) was 5.38% and the Percent Effect [5] was -3.42%. The Percent Effect [6] was 15.5%, the Percent Effect (Homo sapiens) was 26.6% and the Percent Effect [7] was 8.37%. The Percent Effect [8] was 21.5% and the Percent Effect [9] was -17%.

O=C(CN1CCCCC1Cn1cncn1)NCc1ccccn1 (stereo unspecified) was tested, and the Percent Effect [1] was -0.608%, the Percent Effect [2] was 2.53% and the Percent Effect [3] was -4.5%. For the same compound, the Percent Effect [4] was -1.76%, the Percent Effect (Trypanosoma cruzi) was -5% and the Percent Effect [5] was 5.32%. It also gave a Percent Effect [6] of -6.31%, a Percent Effect (Homo sapiens) of 11% and a Percent Effect [7] of 4.43%. The Percent Effect [8] was 3.8% and the Percent Effect [9] was -4.29%.

In the case of CNc1nc(CNC(=O)Nc2cccc(-c3nnco3)c2)cs1, the Percent Effect [1] was -5.07%, the Percent Effect [2] was 8.11% and the Percent Effect [3] was 1.7%. For the same compound, the Percent Effect [4] was -1.65%, the Percent Effect (Trypanosoma cruzi) was -3.81% and the Percent Effect [5] was -4.25%. The Percent Effect [6] was 4.13%, the Percent Effect (Homo sapiens) was -4.5% and the Percent Effect [7] was 2.97%. For the same compound, the Percent Effect [8] was 1.22% and the Percent Effect [9] was 4.29%.

Cc1ccc(C(=O)NCCCN2CCOCC2)c(Cl)c1 gave a Percent Effect [1] of -2.82%, a Percent Effect [2] of 2.6% and a Percent Effect [3] of 2.57%. For the same compound, the Percent Effect [4] was 5.34%, the Percent Effect (Trypanosoma cruzi) was 6.79% and the Percent Effect [5] was -2.76%. The Percent Effect [6] was 4.33%, the Percent Effect (Homo sapiens) was 18.2% and the Percent Effect [7] was 3.23%. For the same compound, the Percent Effect [8] was 11.1% and the Percent Effect [9] was 108%.
